Test results as given in PubChem BioAssay (NCATS).
Inconclusive results are not listed. Activity calls are given as the source filed them. The call rests on the fitted dose curve; in most records, active means well fitted curve in the direction sought with a large enough effect; inconclusive means small, poorly fitted or top-dose-only effect, or another doubt; inactive means no such curve, though single readings can be large; an effect the other way counts as inactive or inconclusive.

Legend:
[1] = biological target: Metallo-beta-lactamase type 2 (Klebsiella pneumoniae) (UniProt C7C422); test: qHTS to identify inhibitors of the New Delhi Metallo-beta-lactamase (NDM): assay validation screen against the NCATS LOPAC Collection (AID 1794843); further: series mostly up to about 38 µM; on the % scale 0 is the no-effect control and ±100 the full control effect
How it was run: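 Absorbance at 485 nm from nitrocefin turnover (50 uM solution added), read at plateau, gives the read-out. Compounds in DMSO were incubated first with 2 nM final NDM-1 in pH 7.0 HEPES buffer containing 1 uM ZnSO4 and 0.01% Tween20.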

[2] = biological target: Glutathione peroxidase 1 (Homo sapiens) (UniProt P07203); test: Primary qHTS Assay for Inhibitors of Recombinant Selenoprotein Glutathione Peroxidase 1 (GPX1) (AID 1845191); further: nearly all actives have a fitted effect of over 65% in size
How it was run: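 NADPH consumption tracked by fluorescence at 340/450 nm between t=0 and t=15 min, room temperature. Final mix: 10 nM GPX1, 100 nM glutathione reductase, 1 mM GSH, 0.5 mM NADPH, 0.5 mM cumene hydroperoxide, 0.01% BSA; 30 min compound–enzyme preincubation.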

[3] = biological target: Phospholipid hydroperoxide glutathione peroxidase GPX4 (Homo sapiens) (UniProt P36969); test: Primary qHTS Assay for Inhibitors of Recombinant Selenoprotein Glutathione Peroxidase 4 (GPX4) (AID 1845192); further: nearly all actives have a fitted effect of over 65% in size
How it was run: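 NADPH consumption followed by fluorescence at 340/450 nm, t=0 and after 15 min at room temperature. Reaction started with cumene hydroperoxide (0.5 mM final) after 30 min compound–GPX4 preincubation; final 200 nM GPX4, 100 nM GR, 1 mM GSH, 0.5 mM NADPH.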

[4] = HepG2 viability counterscreen (readout 2: ATP content) against the NCATS DSHEA and TCM libraries (AID 1794840); further: 0% is about no effect
How it was run: (§1)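 Same wells read twice: first fluorescence from cleaved GF-AFC substrate (25 uM final, 30 min, 37C) for live-cell protease, then CellTiter-Glo luminescence after 30 min at room temperature for ATP. HepG2 cells were exposed ~24 h to substances.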

[5] = HepG2 viability counterscreen (readout 1: protease activity) against the NCATS DSHEA and TCM libraries (AID 1794841);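 further: cells exposed to compounds for about 24 h before the protease read; 0% is about no effect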
How it was run: as §1

[6] = biological target: Cytochrome P450 3A4 (Homo sapiens) (UniProt P08684); test: qHTS for inhibitors of CYP3A4 against the NCATS DSHEA and TCM libraries (AID 1919971);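 further: on the % scale 0 is the no-effect control and ±100 the full control effect; inhibition lowers luminescence from luciferin made by CYP3A4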
How it was run: (§2)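 Each CYP isoform and its pro-luciferin substrate, at isoform-specific final concentrations, were preincubated 15 min at RT with substances. NADPH regeneration solution (1x) started a 30-45 min reaction, and P450-Glo luminescence was read.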

[7] = biological target: Cytochrome P450 2D6 (Homo sapiens) (UniProt P10635); test: qHTS for inhibitors of CYP2D6 against the NCATS DSHEA and TCM libraries (AID 1919972); further: on the % scale 0 is the no-effect control and ±100 the full control effect
How it was run: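 CYP2D6 enzyme with pro-luciferin substrate in manufacturer buffer (typically 100 mM KPO4), preincubated 15 min RT with substances (most at 19.5 nM upward); NADPH regeneration system (1x) started 30–45 min RT reaction; P450-Glo luminescence read after 30 min; quinidine as intraplate control.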

[8] = biological target: Cytochrome P450 2C9 (Homo sapiens) (UniProt P11712); test: qHTS for inhibitors of CYP2C9 against the NCATS DSHEA and TCM libraries (AID 1919973);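 further: luminogenic pro-luciferin CYP2C9 substrate turned into luciferin with NADPH regeneration; series mostly up to about 34 µM; on the % scale 0 is the no-effect control and ±100 the full control effect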
How it was run: as §2

[9] = KB-3-1 P-gp reporter qHTS against the NCATS DSHEA and TCM libraries (AID 1919975); further: 0% is about no effect
How it was run: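 KB-3-1 parental line, 1536-well qHTS: cells seeded, ~4 h attachment, pintool compound addition, ~72 h at 37C, then CellTiter-Glo, 30 min RT, luminescence. Concentration-response format.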

[10] = qHTS Counterscreen for compound interference against the NCATS DSHEA and TCM libraries (AID 1919978); details: firefly luciferase detection reagent interference, luminescence;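 further: compounds preincubated with 1 µM D-luciferin or buffer before detection reagent; % of control where 0% means no effect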
How it was run: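 Compounds, titrated from 19.5 nM to 39.8 uM final, were pinned onto 1 uM D-luciferin or plain 100 mM potassium phosphate. After 15 min at room temperature, luciferin detection reagent was added for 30 min before the luminescence read.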

[11] = Dual reporter qHTS for agonist of Pregnane X Receptor (hPXR) against the NCATS DSHEA and TCM libraries: Fluorescence readout (AID 1920058); further: 0% is about no effect
How it was run: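 Viability readout (CellTiter-Fluor, 405/540 nm, 1 h) from agonist-mode PXR dual reporter in hPXR-Luc HepG2 cells. Substances ~24 h, 37 °C, 5% CO2; rifampicin reference, tetraoctyl ammonium bromide cytotoxic control.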

[12] = Viability counterscreen for antagonist of constitutive androstane receptor (CAR) against the NCATS DSHEA and TCM libraries (AID 1794837);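 further: compound exposure lasted 24 h before viability reading; 0% is about no effect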
How it was run: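 Cells: HepG2 line carrying CYP2B6 reporter and hCAR, seeded and attached 5 h. Then pin-transferred test substances plus agonist CITCO at 48 uM final; 24 h incubation; fluorogenic viability reagent, 1 h.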

[13] = Viability counterscreen for agonist of constitutive androstane receptor (CAR) against the NCATS DSHEA and TCM libraries (AID 1794838);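 further: HepG2 cells with CYP2B6 reporter and hCAR plus 0.75 µM PK11195 antagonist; 0% is about no effect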
How it was run: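 Cell health was measured as CellTiter-Fluor signal in HepG2-CYP2B6-hCAR cells treated for 24 h with substances alongside the hCAR antagonist PK11195 (0.75 uM final).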

[14] = biological target: Nuclear receptor subfamily 1 group I member 3 (Homo sapiens) (UniProt Q14994); test: Primary qHTS for agonist of constitutive androstane receptor (CAR) against the NCATS DSHEA and TCM libraries (AID 1794839);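 further: HepG2 cells expressing human CAR with a CYP2B6 reporter plus PK11195 antagonist; luciferase reporter luminescence read with ONE-Glo; 0% is about no effect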
How it was run: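 qHTS, agonist mode: HepG2-CYP2B6-hCAR, 2,500 cells/well, 5 h attach; cpds + PK11195 0.75 µM final; 24 h, 37 °C, 5% CO2. Readouts: CellTiter-Fluor (405/540 nm), then ONE-Glo luminescence.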

[15] = biological target: Cytochrome P450 2C19 (Homo sapiens) (UniProt P33261); test: qHTS for inhibitors of CYP2C19 against the NCATS DSHEA and TCM libraries (AID 1919974);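 further: luminescence from luciferin released by CYP2C19 oxidation of a pro-luciferin substrate; on the % scale 0 is the no-effect control and ±100 the full control effect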
How it was run: as §2

[16] = biological target: Cytochrome P450 1A2 (Homo sapiens) (UniProt P05177); test: qHTS for inhibitors of CYPIA2 against the NCATS DSHEA and TCM libraries (AID 1919976)
How it was run: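 Reaction started with 1x NADPH regeneration solution and run 30-45 min, room temperature, protected from light, after compounds sat 15 min with CYP1A2 and pro-luciferin substrate. P450-Glo detection gave luminescence; furafylline served as control.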

Glutathione peroxidase 1 (Homo sapiens), sequence (P07203 whole entry, looked up): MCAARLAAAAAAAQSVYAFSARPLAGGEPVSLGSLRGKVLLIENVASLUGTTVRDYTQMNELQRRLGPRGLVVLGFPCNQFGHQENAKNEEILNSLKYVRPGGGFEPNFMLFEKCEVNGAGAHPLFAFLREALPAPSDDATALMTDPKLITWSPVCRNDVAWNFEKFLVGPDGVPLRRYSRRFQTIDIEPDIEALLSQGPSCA
Metallo-beta-lactamase type 2 (Klebsiella pneumoniae), sequence (C7C422 whole entry, looked up): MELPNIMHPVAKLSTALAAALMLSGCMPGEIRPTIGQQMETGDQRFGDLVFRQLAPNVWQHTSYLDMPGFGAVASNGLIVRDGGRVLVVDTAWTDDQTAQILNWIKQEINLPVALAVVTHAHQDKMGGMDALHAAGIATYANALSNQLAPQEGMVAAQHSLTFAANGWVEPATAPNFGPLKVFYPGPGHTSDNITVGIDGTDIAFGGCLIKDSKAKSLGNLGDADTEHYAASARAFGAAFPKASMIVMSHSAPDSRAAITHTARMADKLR
Cytochrome P450 1A2 (Homo sapiens), sequence (P05177 whole entry, looked up): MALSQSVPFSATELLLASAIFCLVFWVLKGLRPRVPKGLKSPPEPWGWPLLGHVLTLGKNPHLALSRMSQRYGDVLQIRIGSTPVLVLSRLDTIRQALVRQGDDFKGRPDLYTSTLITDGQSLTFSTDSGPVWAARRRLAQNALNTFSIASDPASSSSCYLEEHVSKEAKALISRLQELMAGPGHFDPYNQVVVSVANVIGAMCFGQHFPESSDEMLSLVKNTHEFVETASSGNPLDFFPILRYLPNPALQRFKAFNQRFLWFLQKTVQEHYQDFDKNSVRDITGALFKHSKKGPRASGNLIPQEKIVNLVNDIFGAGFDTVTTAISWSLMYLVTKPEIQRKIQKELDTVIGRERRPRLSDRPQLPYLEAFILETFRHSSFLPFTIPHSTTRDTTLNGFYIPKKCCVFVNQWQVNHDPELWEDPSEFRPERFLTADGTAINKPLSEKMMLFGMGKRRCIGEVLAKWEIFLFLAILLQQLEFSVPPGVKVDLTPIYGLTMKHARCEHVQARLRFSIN
Phospholipid hydroperoxide glutathione peroxidase GPX4 (Homo sapiens), sequence (P36969 whole entry, looked up): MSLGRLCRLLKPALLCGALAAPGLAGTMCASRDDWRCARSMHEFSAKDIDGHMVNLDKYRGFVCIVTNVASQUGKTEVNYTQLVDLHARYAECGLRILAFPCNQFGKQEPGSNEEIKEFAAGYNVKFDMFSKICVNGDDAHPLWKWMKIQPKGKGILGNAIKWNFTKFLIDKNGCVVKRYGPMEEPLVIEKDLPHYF
Cytochrome P450 3A4 (Homo sapiens), sequence (P08684 whole entry, looked up, canonical isoform): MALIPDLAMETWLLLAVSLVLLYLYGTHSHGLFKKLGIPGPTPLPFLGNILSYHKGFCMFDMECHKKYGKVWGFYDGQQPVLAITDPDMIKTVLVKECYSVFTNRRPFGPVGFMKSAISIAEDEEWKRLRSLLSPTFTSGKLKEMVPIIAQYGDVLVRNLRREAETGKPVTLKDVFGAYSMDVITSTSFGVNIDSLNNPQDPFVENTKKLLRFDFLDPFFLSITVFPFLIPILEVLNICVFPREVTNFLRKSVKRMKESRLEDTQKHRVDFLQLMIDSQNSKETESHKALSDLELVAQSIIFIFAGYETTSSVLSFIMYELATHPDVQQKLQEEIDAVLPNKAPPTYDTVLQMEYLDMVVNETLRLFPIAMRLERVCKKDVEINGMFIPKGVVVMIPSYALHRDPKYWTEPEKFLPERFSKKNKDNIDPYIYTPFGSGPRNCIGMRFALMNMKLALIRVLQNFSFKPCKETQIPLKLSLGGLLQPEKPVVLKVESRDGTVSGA
Nuclear receptor subfamily 1 group I member 3 (Homo sapiens), sequence (Q14994 whole entry, looked up): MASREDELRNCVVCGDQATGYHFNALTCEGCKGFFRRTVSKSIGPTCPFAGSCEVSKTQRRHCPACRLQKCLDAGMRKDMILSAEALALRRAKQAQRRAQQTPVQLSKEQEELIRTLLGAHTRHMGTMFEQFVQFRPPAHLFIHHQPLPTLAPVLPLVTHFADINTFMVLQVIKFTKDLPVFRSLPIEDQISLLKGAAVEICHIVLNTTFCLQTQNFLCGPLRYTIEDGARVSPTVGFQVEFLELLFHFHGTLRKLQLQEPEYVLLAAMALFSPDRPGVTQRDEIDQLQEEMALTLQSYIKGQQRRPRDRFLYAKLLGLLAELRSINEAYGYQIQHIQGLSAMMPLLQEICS
Cytochrome P450 2C9 (Homo sapiens), sequence (P11712 whole entry, looked up): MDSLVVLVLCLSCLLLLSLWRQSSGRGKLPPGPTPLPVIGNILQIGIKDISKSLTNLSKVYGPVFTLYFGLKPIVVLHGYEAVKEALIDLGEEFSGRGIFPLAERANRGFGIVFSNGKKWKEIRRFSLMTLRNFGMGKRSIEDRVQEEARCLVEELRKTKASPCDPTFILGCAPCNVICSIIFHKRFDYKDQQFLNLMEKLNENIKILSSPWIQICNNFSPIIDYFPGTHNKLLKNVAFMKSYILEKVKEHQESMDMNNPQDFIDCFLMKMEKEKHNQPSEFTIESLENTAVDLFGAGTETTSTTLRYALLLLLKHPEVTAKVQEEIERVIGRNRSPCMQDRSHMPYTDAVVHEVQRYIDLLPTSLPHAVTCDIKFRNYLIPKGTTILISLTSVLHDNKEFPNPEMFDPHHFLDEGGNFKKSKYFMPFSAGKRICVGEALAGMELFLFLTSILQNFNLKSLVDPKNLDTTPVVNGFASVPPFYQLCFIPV
Cytochrome P450 2D6 (Homo sapiens), sequence (P10635 whole entry, looked up): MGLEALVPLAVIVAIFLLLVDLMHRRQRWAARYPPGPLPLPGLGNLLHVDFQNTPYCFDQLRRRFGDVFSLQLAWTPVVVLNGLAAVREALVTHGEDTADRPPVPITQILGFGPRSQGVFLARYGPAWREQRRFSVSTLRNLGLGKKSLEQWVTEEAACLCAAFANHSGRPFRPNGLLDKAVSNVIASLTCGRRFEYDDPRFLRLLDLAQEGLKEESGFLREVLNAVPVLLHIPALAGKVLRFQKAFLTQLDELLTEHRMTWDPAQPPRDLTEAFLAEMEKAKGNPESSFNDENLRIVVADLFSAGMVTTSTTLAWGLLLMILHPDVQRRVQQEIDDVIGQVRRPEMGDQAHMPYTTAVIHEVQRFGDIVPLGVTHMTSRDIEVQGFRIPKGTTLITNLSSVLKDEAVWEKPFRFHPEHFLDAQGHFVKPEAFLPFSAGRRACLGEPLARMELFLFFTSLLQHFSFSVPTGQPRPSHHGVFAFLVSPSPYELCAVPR
Cytochrome P450 2C19 (Homo sapiens), sequence (P33261 whole entry, looked up): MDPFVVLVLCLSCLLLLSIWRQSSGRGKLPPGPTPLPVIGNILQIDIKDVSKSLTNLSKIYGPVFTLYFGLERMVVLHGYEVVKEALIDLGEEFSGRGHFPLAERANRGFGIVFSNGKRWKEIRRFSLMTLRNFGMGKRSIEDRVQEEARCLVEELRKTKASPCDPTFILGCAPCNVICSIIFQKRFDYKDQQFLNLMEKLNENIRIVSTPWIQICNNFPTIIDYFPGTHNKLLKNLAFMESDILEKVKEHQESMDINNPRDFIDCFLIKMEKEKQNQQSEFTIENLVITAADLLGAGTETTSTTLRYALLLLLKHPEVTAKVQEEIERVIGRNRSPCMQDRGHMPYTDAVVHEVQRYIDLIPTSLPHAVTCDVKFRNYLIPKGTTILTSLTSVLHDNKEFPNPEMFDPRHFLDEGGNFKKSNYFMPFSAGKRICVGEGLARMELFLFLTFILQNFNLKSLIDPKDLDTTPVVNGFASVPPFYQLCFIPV

CC(C)C(=O)c1c(C(C)C)nn2ccccc12
inactive: outcome [1] | Potency [2] | Potency [3]

CSc1ccc2c(c1)N(CCC1CCCCN1C)c1ccccc1S2 (stereo not given)
inactive: outcome [1] | Potency [2] | Potency [3]

CC(CN1c2ccccc2Sc2ccccc21)N(C)C (stereo not given)
inactive: outcome [1] | Potency [2] | Potency [3]

CCN(CC)CCOC(=O)C1(C2CCCCC2)CCCCC1
inactive: outcome [1] | Potency [2] | Potency [3]

NC(N)=NCCC[C@H](N)C(=O)O
inactive: outcome [4] | outcome [5] | outcome [1] | Potency [2] | Potency [3] | outcome [6] | outcome [7] | outcome [8] | outcome [9] | max response [10] -2.87% | outcome [11]

CC1=C(C/C=C(\C)CCC[C@H](C)CCC[C@H](C)CCCC(C)C)C(=O)c2ccccc2C1=O
inactive: outcome [12] | outcome [13] | outcome [14] | outcome [4] | outcome [5] | Potency [3] | outcome [7] | outcome [9] | max response [10] -2.28% | outcome [11]

CC1=C(/C=C/C(C)=C/C=C/C(C)=C/C(=O)O)C(C)(C)CCC1
inactive: outcome [1] | Potency [2] | Potency [3]

Nc1cc(=O)[nH]c(N)n1
inactive: outcome [1] | Potency [2] | Potency [3]

N=c1c[n+](N2CCOCC2)[n-]o1
inactive: outcome [1] | Potency [2] | Potency [3]

CCN(CC)C(C)CN1c2ccccc2Sc2ccccc21 (stereo not given)
inactive: outcome [1] | Potency [2] | Potency [3]

CNCC(O)c1ccc(O)c(O)c1 (stereo not given)
inactive: outcome [1] | Potency [2] | Potency [3]

CC(=O)c1ccc2c(c1)N(CCCN(C)C)c1ccccc1S2
inactive: outcome [1] | Potency [2] | Potency [3]

CC(CN(C)C)CN1c2ccccc2CCc2ccccc21 (stereo not given)
inactive: outcome [1] | Potency [2] | Potency [3]

C[C@H](NC(CCc1ccccc1)C(=O)O)C(=O)N1CCC[C@H]1C(=O)O (stereo not given in full)
inactive: outcome [1] | Potency [2] | Potency [3]

C[C@]12C[C@H](O)[C@H]3[C@@H](CCC4=CC(=O)CC[C@@]43C)[C@@H]1CC[C@@H]2C(=O)CO
inactive: outcome [1] | Potency [2] | Potency [3]

O=C(O)c1ccccc1O
inactive: outcome [12] | outcome [13] | outcome [14] | outcome [4] | outcome [5] | outcome [6] | outcome [7] | outcome [8] | outcome [15] | outcome [9] | outcome [16] | max response [10] -0.219% | outcome [11]

CC12CCC(CC1)C(C)(C)O2
inactive: outcome [4] | Potency [2] | Potency [3] | outcome [6] | outcome [7] | outcome [8] | outcome [15] | outcome [9] | outcome [16] | max response [10] -1.5% | outcome [11]

CNCCC(Oc1ccc(C(F)(F)F)cc1)c1ccccc1 (stereo not given)
inactive: outcome [1] | Potency [2] | Potency [3]

CC(C)NC[C@H](O)c1ccc(O)c(O)c1
inactive: outcome [1] | Potency [2] | Potency [3]

CN(C)CCOC(C)(c1ccccc1)c1ccccn1 (stereo not given)
inactive: outcome [1] | Potency [2] | Potency [3]

Cc1c(O)cccc1C(=O)N[C@@H](CSc1ccccc1)[C@H](O)CN1C[C@H]2CCCC[C@H]2C[C@H]1C(=O)NC(C)(C)C
inactive: outcome [1] | Potency [2] | Potency [3]

CC(=O)OCC(=O)[C@@]1(O)CC[C@H]2[C@@H]3CCC4=CC(=O)CC[C@]4(C)[C@H]3C(=O)C[C@@]21C
inactive: outcome [1] | Potency [2] | Potency [3]

CCN(CC)CCNC(=O)c1c(C)[nH]c(/C=C2\C(=O)Nc3ccc(F)cc32)c1C
inactive: outcome [1] | Potency [2] | Potency [3]

OCCN1CCN(CCCN2c3ccccc3Sc3ccc(Cl)cc32)CC1
inactive: outcome [1] | Potency [2] | Potency [3]

CC[C@H]1CN2CCc3cc(OC)c(OC)cc3[C@@H]2C[C@@H]1C[C@H]1NCCc2cc(OC)c(OC)cc21
inactive: outcome [1] | Potency [2] | Potency [3]

O=C1O[C@H]([C@@H](O)CO)C(O)=C1O
inactive: outcome [12] | outcome [13] | outcome [14] | outcome [4] | outcome [5] | Potency [2] | Potency [3] | outcome [6] | outcome [7] | outcome [8] | outcome [9] | outcome [16] | max response [10] -0.0092% | outcome [11]

O=C1N=C(O)CN1/N=C/c1ccc(-c2ccc([N+](=O)[O-])cc2)o1
inactive: outcome [1] | Potency [2] | Potency [3]

CN1CCN(C2Cc3ccccc3Sc3ccc(Cl)cc32)CC1 (stereo not given)
inactive: outcome [1] | Potency [2] | Potency [3]

C[C@H]1O[C@@H](n2cc(F)c(=O)[nH]c2=O)[C@H](O)[C@@H]1O
inactive: outcome [1] | Potency [2] | Potency [3]

CN(C)CCCN1c2ccccc2Sc2ccc(Cl)cc21
inactive: outcome [1] | Potency [2] | Potency [3]

CSc1ccc2c(c1)C(N1CCN(C)CC1)Cc1ccccc1S2 (stereo not given)
inactive: outcome [1] | Potency [2] | Potency [3]

CCCn1cnc2c1c(=O)n(CCCCC(C)=O)c(=O)n2C
inactive: outcome [1] | Potency [2] | Potency [3]
